RecA intein inh = blocks M. tuberculosis RecA intein splicing | 290,000 tested, 0.75% active | inhibition, % (no concentration beside the values) | cell-free RecA intein splicing, fluorescence | AID 2221; in the data active means inhibition above about 30%;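 further: 0% = vehicle wells and 100% = reference inhibitor control wells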
Target sequence (P9WHJ3 whole entry, looked up): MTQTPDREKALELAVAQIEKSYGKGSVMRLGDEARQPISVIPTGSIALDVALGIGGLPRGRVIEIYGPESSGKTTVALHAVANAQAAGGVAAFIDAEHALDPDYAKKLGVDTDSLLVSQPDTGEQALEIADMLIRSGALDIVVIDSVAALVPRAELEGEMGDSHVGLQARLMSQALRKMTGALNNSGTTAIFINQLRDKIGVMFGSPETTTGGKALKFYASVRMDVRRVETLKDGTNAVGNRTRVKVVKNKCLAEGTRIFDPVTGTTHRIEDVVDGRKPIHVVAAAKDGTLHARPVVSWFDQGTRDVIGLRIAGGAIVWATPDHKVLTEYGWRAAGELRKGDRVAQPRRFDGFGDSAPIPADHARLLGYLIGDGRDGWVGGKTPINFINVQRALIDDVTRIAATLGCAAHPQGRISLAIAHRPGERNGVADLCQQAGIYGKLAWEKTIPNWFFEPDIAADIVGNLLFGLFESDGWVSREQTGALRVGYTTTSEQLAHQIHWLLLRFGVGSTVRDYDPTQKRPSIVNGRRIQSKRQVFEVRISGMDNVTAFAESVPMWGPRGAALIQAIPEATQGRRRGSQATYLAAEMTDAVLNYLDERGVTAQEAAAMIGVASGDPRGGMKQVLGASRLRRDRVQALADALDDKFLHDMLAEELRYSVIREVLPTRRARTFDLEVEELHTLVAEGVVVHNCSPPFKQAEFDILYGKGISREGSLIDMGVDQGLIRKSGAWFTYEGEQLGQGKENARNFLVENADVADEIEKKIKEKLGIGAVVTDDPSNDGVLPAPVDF
PrP UTR inh = inhibition of PrP 5' UTR reporter expression | inhibition, % (no concentration beside the values) | 340,000 tested, 0.35% active | cell-based PrP 5' UTR mRNA reporter, plate reader | AID 488862; in the data active means inhibition above about 52%; further: 0 = median of the neutral control wells
BJeLR lethal = kills HRASV12-expressing BJeLR cells; BJeLR (HRASV12) viability, CellTiter-Glo ATP luminescence, 48 h; 300,000 tested, 0.17% active; inhibition, % (no concentration beside the values); in the data active means inhibition above about 50%
PrPC TRFRET = reduces human prion protein on the cell surface | cell surface PrPC, TR-FRET read-out | inhibition, % at 13.8 µM | 370,000 tested, 0.43% active | AID 720596; in the data active means inhibition above about 24%; further: 0% = median of the test wells and 100% = reference compound wells
PfHsp40 rescue = compounds rescuing yeast from Plasmodium falciparum HSP40 toxicity. 340,000 tested, 0.68% active. growth rescue, % at 12.5 µM. S. cerevisiae expressing PfHsp40, growth rescue, ATP luminescence; in the data active means growth rescue above about 28%, passing the limit was not always enough;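 further: yeast W303a lacking pdr1 and pdr3 grown in galactose medium; growth measured after three days at 30 °C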
SSB-PriA inh = blocks PriA binding to SSB C-terminal tail; inhibition, % at 33 µM; AlphaScreen SSBct-PriA binding, biotinylated peptide; 430,000 tested, 0.6% active; in the data active means inhibition mostly above about 37%, no sharp cut-off; inactive means mostly below about 20%;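 further: plate controls were negative control peptide for no effect and reference peptide for full effect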
Active calls of the source: *. The list is not random: actives were taken first. Their share in the collection is about 1.9%.

Results for CCOC(=O)c1cc(OC(=O)c2cccc([N+](=O)[O-])c2)n(-c2ccccc2)n1 ?
PrP UTR inh: -4; BJeLR lethal: 4; PrPC TRFRET: 4; PfHsp40 rescue: 22; SSB-PriA inh: -2

What do the screens show for `COC(=O)c1c(C)oc2ccc(N(C(=O)c3ccncc3)S(=O)(=O)c3ccc4ccccc4c3)cc12`?
RecA intein inh: 38*; PrP UTR inh: -22; BJeLR lethal: 4; PrPC TRFRET: 9; PfHsp40 rescue: 3; SSB-PriA inh: -19

What do the screens show for `CC1(C)N=C(SCC(=O)Nc2ccc(Cl)cc2)C(c2ccccc2)=N1`?
PrP UTR inh: -5; BJeLR lethal: 1; PrPC TRFRET: 15; PfHsp40 rescue: 6; SSB-PriA inh: -3

How did CN1CCN(c2nc3ccc(NC(=O)COc4ccc(Cl)cc4)cc3s2)CC1 do in these assays?
SSB-PriA inh: -2

How did O=[N+]([O-])c1ccc2c(c1)Cc1cc(O)ccc1-2 do in these assays?
PrP UTR inh: -30; PrPC TRFRET: -33; PfHsp40 rescue: 51*; SSB-PriA inh: -13

How did CC(C)=NNc1nc2ccccc2[nH]1 do in these assays?
SSB-PriA inh: 69*

What do the screens show for `Cc1c(C)c2ccc(OC(C)C(=O)N3C[C@H]4C[C@H](C3)c3cccc(=O)n3C4)c(C)c2oc1=O` (stereo partly drawn)?
SSB-PriA inh: -6

Results for S=C(NCc1ccccn1)NN=Cc1ccccn1 ?
PrP UTR inh: 10; PrPC TRFRET: 8; PfHsp40 rescue: 16; SSB-PriA inh: 61*

How did O=[N+]([O-])c1cc(S(=O)(=O)Nc2ccccc2)ccc1N1CCN(c2ccc(O)cc2)CC1 do in these assays?
RecA intein inh: 0; PrP UTR inh: -19; BJeLR lethal: -13; PrPC TRFRET: 4; PfHsp40 rescue: 1; SSB-PriA inh: 43*

Results for O=C(c1cc(-c2ccco2)[nH]n1)N1CC(N2C(=O)C3CC=CCC3C2=O)C1 (stereo not drawn) ?
SSB-PriA inh: -2

Results for COc1cccc(C(=O)N2CCN(c3ccc(-c4ccccn4)nn3)CC2)c1OC ?
SSB-PriA inh: 94*

How did CC(C)C(=O)Nc1ccc(C(=O)NCc2cccnc2)cc1 do in these assays?
RecA intein inh: -1; PrP UTR inh: -8; BJeLR lethal: 78*; PrPC TRFRET: -2; PfHsp40 rescue: 0; SSB-PriA inh: -15

Results for NC(=O)COc1ccc2c(c1)O/C(=C\c1ccco1)C2=O ?
SSB-PriA inh: -1

What do the screens show for `COc1cc(NC(=O)COC(=O)CNC(=O)c2ccc(C)cc2)c(C)cc1[N+](=O)[O-]`?
RecA intein inh: 0; PrP UTR inh: -9; BJeLR lethal: -4; PrPC TRFRET: -2; PfHsp40 rescue: 86*; SSB-PriA inh: -5

Results for Cc1ccc(CNC(=O)c2ccc(S(=O)(=O)N3CCCCC3)cc2)cc1 ?
PrP UTR inh: -15; PrPC TRFRET: 17; PfHsp40 rescue: -1; SSB-PriA inh: -12

What do the screens show for `Oc1cc(NCCc2cccnc2)cc2cccnc12`?
PrP UTR inh: -11; PrPC TRFRET: -11; PfHsp40 rescue: 11; SSB-PriA inh: 85*

What do the screens show for `COC(=O)c1ccc(NC(=O)c2ccc(=O)[nH]n2)cc1`?
SSB-PriA inh: 8

How did COc1ccc(N2C(=O)C(Cl)=C(NCc3ccccc3)C2=O)cc1 do in these assays?
RecA intein inh: 36*; PrP UTR inh: -9; BJeLR lethal: 0; PrPC TRFRET: -2; PfHsp40 rescue: 1; SSB-PriA inh: 11

What do the screens show for `Cc1nnc(SCSc2nnc(C)s2)s1`?
RecA intein inh: -4; PrP UTR inh: -23; BJeLR lethal: 1; PrPC TRFRET: -2; PfHsp40 rescue: -1; SSB-PriA inh: -9

Results for COc1cc(NC(=S)Nc2cccc(Cl)c2Cl)c(OC)cc1Cl ?
RecA intein inh: -2; PrP UTR inh: -7; BJeLR lethal: 2; PrPC TRFRET: 5; PfHsp40 rescue: -1; SSB-PriA inh: 9

How did Cc1cccc(Nc2nc(-c3ccc(O)cc3O)cs2)n1 do in these assays?
PrP UTR inh: -56; BJeLR lethal: -1; PrPC TRFRET: 8; PfHsp40 rescue: 121*; SSB-PriA inh: 15

What do the screens show for `Cn1c(SCC(=O)N2c3ccccc3Sc3ccc(Cl)cc32)nnc1-c1ccco1`?
PrP UTR inh: 2; PrPC TRFRET: 0; PfHsp40 rescue: 36*; SSB-PriA inh: 19

Results for CC(=O)Oc1ccccc1C(=O)C=Cc1cccc([N+](=O)[O-])c1 ?
PrP UTR inh: -46; PrPC TRFRET: -40; PfHsp40 rescue: 128*
